In PubChem BioAssay AID1159580 (chemical genetic matrix, 2015):
Several values for one entry are separate records, joined by “and”; a condition that tells them apart may be missing. Identical values can stand only once. Screen size: about 5,500 compounds; about 2,000 (36%) were called active. About 18% were inconclusive and are not listed. Rule as the data show it: active = normalized growth mostly below about 0.91 (no sharp cut-off); inconclusive = no clear call, values can overlap the other calls; inactive = mostly above about 0.92. The list shows a part of the results. Some compounds were tested as several samples or in several runs, with calls that do not always agree.

Experiment: chemical genetic growth profiling, strain panel (AID 1159580);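 also: tested at 20 µM; growth read once vehicle control cultures reached saturation at 30 °C; 1 = growth at the plate median or of vehicle wells; lower values mean less growth of the strain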
Settings: S. cerevisiae deletion strains, growth OD

## CCN(CC)CCCC(C)Nc1c2ccc(Cl)cc2nc2ccc(OC)cc12 (stereo unspecified)
Locus YAL013W, strain DEP1, stronger effect = lower value
  normalized growth: 0.992 (inactive)
Locus YAL021C, strain ccr4, stronger effect = lower value
  normalized growth: 0.906 (active)
Locus YAL026C, strain drs2, stronger effect = lower value
  normalized growth: 0.994 (inactive)
Locus YAL030W, strain snc1, stronger effect = lower value
  normalized growth: 1.02 (inactive)
Locus YAL040C, strain CLN3, stronger effect = lower value
  normalized growth: 0.972 (inactive)
Locus YBL061C, strain skt5, stronger effect = lower value
  normalized growth: 1.03 (inactive)
Locus YBR009C, strain hhf1, stronger effect = lower value
  normalized growth: 0.894 (active)
Locus YBR021W, strain FUR4, stronger effect = lower value
  normalized growth: 0.89 (inactive)
Locus YBR023C, strain chs3, stronger effect = lower value
  normalized growth: 0.984 (inactive)
Locus YBR171W, strain sec66, stronger effect = lower value
  normalized growth: 1.05 (inactive)
Locus YBR229C, strain ROT2, stronger effect = lower value
  normalized growth: 0.87 (active)
Locus YBR231C, strain swc5, stronger effect = lower value
  normalized growth: 0.978 (inactive)
Locus YBR279W, strain paf1, stronger effect = lower value
  normalized growth: 0.966 (inactive)
Locus YCL011C, strain gbp2, stronger effect = lower value
  normalized growth: 0.965 (inactive)
Locus YCL016C, strain dcc1, stronger effect = lower value
  normalized growth: 0.844 (active)
Locus YCL029C, strain bik1, stronger effect = lower value
  normalized growth: 0.479 (active)
Locus YCL061C, strain MRC1 (second series), stronger effect = lower value
  normalized growth: 0.917 (active)
Locus YCL061C, strain MRC1, stronger effect = lower value
  normalized growth: 1.01 (inactive)
Locus YCL069W, strain vba3, stronger effect = lower value
  normalized growth: 1.01 (inactive)
Locus YCR088W, strain abp1, stronger effect = lower value
  normalized growth: 1.03 (inactive)
Locus YDL005C, strain med2, stronger effect = lower value
  normalized growth: 1.01 (inactive)
Locus YDL035C, strain GPR1, stronger effect = lower value
  normalized growth: 0.627 (active)
Locus YDL040C, strain nat1, stronger effect = lower value
  normalized growth: 1.03 (inactive)
Locus YDL074C, strain BRE1, stronger effect = lower value
  normalized growth: 0.511 (active)
Locus YDL101C, strain DUN1, stronger effect = lower value
  normalized growth: 0.728 (active)
Locus YDL134C, strain PPH21, stronger effect = lower value
  normalized growth: 0.771 (active)
Locus YDL185W, strain tfp1, stronger effect = lower value
  normalized growth: 1.01 (inactive)
Locus YDL192W, strain arf1, stronger effect = lower value
  normalized growth: 0.669 (active)
Locus YDR001C, strain nth1, stronger effect = lower value
  normalized growth: 1.04 (inactive)
Locus YDR069C, strain doa4, stronger effect = lower value
  normalized growth: 0.989 (inactive)
Locus YDR101C, strain arx1, stronger effect = lower value
  normalized growth: 0.413 (active)
Locus YDR137W, strain rgp1, stronger effect = lower value
  normalized growth: 1.04 (inactive)
Locus YDR150W, strain NUM1, stronger effect = lower value
  normalized growth: 0.945 (inactive) and 0.826 (active)
Locus YDR159W, strain sac3, stronger effect = lower value
  normalized growth: 1.08 (inactive)
Locus YDR162C, strain NBP2, stronger effect = lower value
  normalized growth: 0.802 (active)
Locus YDR195W, strain ref2
  normalized growth: 1.06 (inactive)
Locus YDR297W, strain sur2, stronger effect = lower value
  normalized growth: 1 (inactive)
Locus YDR318W, strain mcm21, stronger effect = lower value
  normalized growth: 0.618 (active)
Locus YDR334W, strain swr1, stronger effect = lower value
  normalized growth: 1.02 (inactive)
Locus YDR335W, strain msn5, stronger effect = lower value
  normalized growth: 1.02 (inactive)
Locus YDR363W, strain ESC2, stronger effect = lower value
  normalized growth: 0.715 (active)
Locus YDR388W, stronger effect = lower value
  normalized growth: 0.695 (active)
Locus YDR392W, strain spt3, stronger effect = lower value
  normalized growth: 0.717 (active)
Locus YDR502C, strain sam2, stronger effect = lower value
  normalized growth: 0.708 (active)
Locus YEL003W, strain gim4, stronger effect = lower value
  normalized growth: 1.01 (inactive)
Locus YEL037C, strain rad23, stronger effect = lower value
  normalized growth: 0.992 (inactive)
Locus YEL061C, strain CIN8 (second series), stronger effect = lower value
  normalized growth: 1.03 (inactive)
Locus YEL061C, strain CIN8, stronger effect = lower value
  normalized growth: 0.907 (active)
Locus YER002W, strain NOP16, stronger effect = lower value
  normalized growth: 1 (inactive)
Locus YER015W, strain faa2, stronger effect = lower value
  normalized growth: 1.01 (inactive)
Locus YER016W, strain bim1, stronger effect = lower value
  normalized growth: 1.02 (inactive)
Locus YER110C, stronger effect = lower value
  normalized growth: 0.908 (inactive)
Locus YER111C, strain swi4, stronger effect = lower value
  normalized growth: 1.02 (inactive)
Locus YER155C, strain BEM2 (second series), stronger effect = lower value
  normalized growth: 0.943 (inactive)
Locus YER155C, strain BEM2, stronger effect = lower value
  normalized growth: 0.997 (inactive)
Locus YER167W, strain BCK2, stronger effect = lower value
  normalized growth: 0.641 (active)
Locus YFR010W, strain ubp6, stronger effect = lower value
  normalized growth: 0.988 (inactive)
Locus YGL078C, strain dbp3, stronger effect = lower value
  normalized growth: 0.817 (active)
Locus YGL086W, strain mad1, stronger effect = lower value
  normalized growth: 0.74 (active)
Locus YGL167C, strain pmr1, stronger effect = lower value
  normalized growth: 1.03 (inactive)
Locus YGL173C, strain kem1, stronger effect = lower value
  normalized growth: 0.997 (inactive)
Locus YGL227W, strain vid30, stronger effect = lower value
  normalized growth: 1.03 (inactive)
Locus YGL240W, strain doc1, stronger effect = lower value
  normalized growth: 1 (inactive)
Locus YGL248W, strain PDE1, stronger effect = lower value
  normalized growth: 0.735 (active)
Locus YGL253W, strain hxk2, stronger effect = lower value
  normalized growth: 0.975 (inactive)
Locus YGR078C, strain PAC10, stronger effect = lower value
  normalized growth: 0.818 (active)
Locus YGR135W, strain pre9, stronger effect = lower value
  normalized growth: 0.739 (active)
Locus YGR229C, strain SMI1, stronger effect = lower value
  normalized growth: 0.754 (active)
Locus YGR252W, strain gcn5, stronger effect = lower value
  normalized growth: 0.643 (active)
Locus YHR013C, strain ard1, stronger effect = lower value
  normalized growth: 0.844 (active)
Locus YHR027C, strain rpn1, stronger effect = lower value
  normalized growth: 1.03 (inactive)
Locus YHR030C, strain SLT2, stronger effect = lower value
  normalized growth: 0.911 (active) and 0.737 (active)
Locus YHR079C, strain IRE1 (second series), stronger effect = lower value
  normalized growth: 0.49 (active)
Locus YHR079C, strain IRE1, stronger effect = lower value
  normalized growth: 0.761 (active)
Locus YHR094C, strain hxt1, stronger effect = lower value
  normalized growth: 0.796 (active)
Locus YHR129C, strain ARP1, stronger effect = lower value
  normalized growth: 0.809 (active)
Locus YHR142W, strain chs7, stronger effect = lower value
  normalized growth: 0.947 (inactive)
Locus YHR200W, strain rpn10, stronger effect = lower value
  normalized growth: 0.786 (active)
Locus YIL066C, strain RNR3, stronger effect = lower value
  normalized growth: 0.798 (active)
Locus YIL073C, strain SPO22, stronger effect = lower value
  normalized growth: 0.69 (inactive)
Locus YIL125W, strain kgd1, stronger effect = lower value
  normalized growth: 0.899 (active)
Locus YIR030C, strain dcg1, stronger effect = lower value
  normalized growth: 0.768 (active)
Locus YJL092W, strain hpr5, stronger effect = lower value
  normalized growth: 1.02 (inactive)
Locus YJL095W, strain BCK1 (second series), stronger effect = lower value
  normalized growth: 1.03 (inactive)
Locus YJL095W, strain BCK1, stronger effect = lower value
  normalized growth: 0.622 (active) and 0.668 (active)
Locus YJL115W, strain asf1, stronger effect = lower value
  normalized growth: 1.03 (inactive)
Locus YJL129C, strain trk1, stronger effect = lower value
  normalized growth: 1.02 (inactive)
Locus YJL134W, strain LCB3, stronger effect = lower value
  normalized growth: 1.01 (inactive)
Locus YJL154C, strain vps35, stronger effect = lower value
  normalized growth: 1.04 (inactive)
Locus YJL164C, strain tpk1, stronger effect = lower value
  normalized growth: 0.911 (active)
Locus YJL166W, strain qcr8, stronger effect = lower value
  normalized growth: 0.942 (inactive)
Locus YJL168C, strain set2, stronger effect = lower value
  normalized growth: 1.02 (inactive)
Locus YJL187C, strain SWE1 (second series), stronger effect = lower value
  normalized growth: 0.453 (active)
Locus YJL187C, strain SWE1, stronger effect = lower value
  normalized growth: 1.01 (inactive)
Locus YJR043C, strain POL32, stronger effect = lower value
  normalized growth: 0.79 (active)
Locus YJR066W, strain TOR1, stronger effect = lower value
  normalized growth: 0.558 (active)
